# From PubChem BioAssay
# The entries come from a sample that favours hits as a whole.
# Dicer processing = inhibitors of Dicer pre-microRNA processing, primary screen, biochemical, cat-ELCCA, chemiluminescence; Endoribonuclease Dicer (Homo sapiens), Q9UPY3; cat-ELCCA pre-miR-21 Dicer processing; stronger effect = higher value; z-score at 25 µM; 6% of 47,000 active; AID 1347074, 2019; in the data active = z-score above about 3, passing the limit was not always enough;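 note: plate controls were vehicle for no effect and no enzyme for full effect; higher signal means more uncleaved substrate so more Dicer inhibition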
# The depositor's hits bear a star; ! = not active in a repeat.
SMILES,Dicer processing
CCOC(=O)c1cn(Cc2ccccc2)c2cc(C)nn2c1=O,-0.01
Cn1c(=O)n(C)c2cc(S(=O)(=O)Nc3ccccc3O)ccc21,-0.21
CCOc1cc(C2C(C(=O)OC3CCCC3)=C(C)NC3=C2C(=O)CCC3)cc(Br)c1O (stereo not given),1.74
COCCNS(=O)(=O)c1ccc(C)c(-c2nnc3c4ccccc4c(C)nn23)c1,1.36
NC(=O)c1cc[n+](CC2=C(C(=O)O)N3C(=O)[C@@H](NC(=O)[C@@H](c4ccccc4)S(=O)(=O)[O-])[C@H]3SC2)cc1,3.66*!
Cc1cc(=O)n(C)c(=O)n1CCCCO,2.17
COC(=O)C1=C(C)NC2=C(C(=O)CC(c3ccccc3)C2)C1c1ccc(Br)cc1 (stereo not given),1.27
CSc1nc(-c2ccco2)nn1C(=O)c1ccccc1,3.42*
CCOC(=O)/C(C#N)=C\Nc1cc(OC)c2ncccc2c1,-1.68
CCCS/C(Nc1cccc(OC)c1)=C(/C#N)S(=O)(=O)c1ccc(Cl)cc1,-0.78
CC(C)(C)NC(=S)N(N)CCC#N,-0.59
O=C(CSc1nnc(SCC(=O)NC2Cc3ccccc3C2)s1)NC1Cc2ccccc2C1,-1.72
CCOC(=O)N1CCN(C(=O)CSc2ncccn2)CC1,0.08
N#Cc1c(C(F)(F)F)nn(-c2ccccc2)c1N,-0.61
COC(=O)CO/N=C/c1ccc(Cl)cc1Cl,-0.09
Cc1ccc(N=Cc2c(C)[nH]n(-c3ccccc3)c2=S)c(C)c1,-3.91
CCOC(=O)C(=CNc1nc2ccc(OC)cc2s1)C(=O)OCC,1.18
O=[N+]([O-])c1ccccc1N1CCC(CCCC2CCN(c3ccccc3[N+](=O)[O-])CC2)CC1,1.86
COc1ccc(Br)cc1C1SCCN1S(=O)(=O)c1cccc(C)c1 (stereo not given),2.94
CCOc1nc(-c2cccc(OC)c2)ccc1-c1noc(-c2cccnc2)n1,1.82
CCOc1ccc(N2C(=O)CC(Sc3nc(C)c(CC)c(C)c3C#N)C2=O)cc1 (stereo not given),3.39*
Cc1cc(Oc2ccnc3cc(Cl)ccc23)ccc1Cl,28.8*
Cc1cc(C)nc(SCC(=O)c2ccc(O)cc2O)n1,0.35
Nc1ccc(-c2nc3ccc(N)cc3s2)cc1,2.29
CCOC(=O)C(C)c1ccc2cc(OC)ccc2c1 (stereo not given),4.56*
SMILES,Dicer processing
Cc1cccn2cc(-c3cccc(S(=O)(=O)N4CCOCC4)c3)nc12,0.78
COc1ccc(O)c(C2=NN3C(C2)c2cc(Cl)ccc2OC3c2ccncc2)c1 (stereo not given),2.76
CS(=O)(=NS(=O)(=O)NC(=O)Nc1cccc(C(F)(F)F)c1)c1ccccc1 (stereo not given),0.76
COc1ccc(-c2csc3nc(C)oc(=O)c23)cc1OC,2.08
Cc1cc(C(F)(F)F)c2c(C)nn(-c3ccc(C)c(Cl)c3)c2n1,-1.7
Cc1ccc(C2Nn3c(nnc3-c3ccccc3)SC2C(=O)N2CCOCC2)cc1 (stereo not given),-0.66
CC1C(c2ccccc2)OCCN1CN1C(=O)c2ccccc2C1=O (stereo not given),3.71*
Cc1c(CNC(=O)c2cc3n(n2)C(C(F)(F)F)CC(c2ccc4c(c2)OCO4)N3)cnn1C (stereo not given),-1.87
COc1ccc(/C=C(\C#N)c2ccc([N+](=O)[O-])cc2)cc1[N+](=O)[O-],3.48*
Cc1ccc(NC(=S)Nc2ccc(S(=O)(=O)N3CCCCC3)cc2)cc1F,1.29
N#CC(C(=O)c1cccs1)=C1SCCS1,3.79*
COC(=O)Oc1ccc2c(=O)c(-c3ccccc3)coc2c1,0.85
CCOc1ccc(C2c3c(oc4ccc(F)cc4c3=O)C(=O)N2Cc2ccco2)cc1 (stereo not given),0.16
CCOC(=O)c1sc(SC(C)CC)c2c1CC(C)(C)CC2=O (stereo not given),18.8
CCOC(=O)COc1ccc2c(c1)OC(C)(C)CC2=O,-1.46
C#CCN1C(=O)C(O)(CC(=O)c2ccc(C)cc2C)c2ccccc21 (stereo not given),1.64
O=C(Oc1ccc(Cl)c2cccnc12)N1CCOCC1,-1.06
COc1cc2nc(N3CCN(C(=O)c4ccco4)CC3)nc(N)c2cc1OC,0.19
CC(C)c1ccc(NNC(=O)CCc2ccccc2)cc1,-1.99
Cc1ccc(C2CC(C(F)(F)F)n3nc(C(=O)N(C)Cc4c(C)nn(C)c4C)cc3N2)cc1 (stereo not given),0.02
COc1cc(C2NC(C(=O)O)CS2)ccc1OCc1ccccc1F (stereo not given),-0.95
CCCOC(=O)C1C2C=CC3(CN(Cc4ccc(C)cc4)C(=O)C13)O2 (stereo not given),-1.22
COc1ccc(Cl)cc1N1CC(O)=C(c2nc3ccccc3s2)C1=N,-1.56
Cn1c(SCC(=O)c2c[nH]c3ccccc23)nnc1-c1cccs1,2.61
COc1ccc(OC)c(C2C(C(=O)OC3CCCC3)=C(C)NC3=C2C(=O)CC(c2cccs2)C3)c1 (stereo not given),1.6
SMILES,Dicer processing
COC(Cn1c(-c2ccc(C)cc2)n[nH]c1=S)OC,-1.56
Cc1ccc(C(=O)N2CCN(C(=O)CSc3nnc(N)s3)C2)cc1,-0.88
Cn1c(=O)c2c(nc(Oc3cccc4cccnc34)n2C)n(C)c1=O,0.6
CCCC(O)C(NC(=O)c1ccccc1)c1ccccc1 (stereo not given),0.02
O=C(O)c1cccc(Cn2cnc([N+](=O)[O-])n2)c1,-0.2
CCOc1cc(-c2cc(O)c3c(C)oc(C)c3c(=O)c2)ccc1O,0.83
Cc1nc(NCCN(C)C)c2sc3nc4c(cc3c2n1)COC(C)(C)C4,-0.49
C=CCN1C(=O)C(O)(CC(=O)c2ccc(OC)c(OC)c2)c2ccccc21 (stereo not given),-0.72
Cn1cnnc1SCC(=O)Nc1nc2ccccc2s1,2.82
Cc1c2c(=O)n(-c3ccccc3)[nH]c2cc(=O)n1CCc1c[nH]c2ccccc12,3.01*
COc1ccccc1NC(=S)NNC(=O)CC#N,2.77
Cn1c2c(c(=O)n(C)c1=O)CN(Cc1ccc(CN3CNc4c(c(=O)n(C)c(=O)n4C)C3)cc1)CN2,3.77*
Cc1ccc(-c2nc3cc(Cl)ccc3o2)cc1NC(=O)c1ccc([N+](=O)[O-])o1,0.65
Cc1ccc(C2Nn3c(nnc3-c3ccccc3)SC2C(=O)N2CCCCC2C)cc1 (stereo not given),3*
FC(F)(F)c1cccc(Nc2cc(-c3ccccc3)nc3ncnn23)c1,0.54
O=C1c2ccccc2C(=O)N1CN1CCN(C(c2ccccc2)c2ccccc2)CC1,0.49
C=C(C)CC1C(=O)N(C(=O)c2c(Cl)cccc2Cl)N=C1C (stereo not given),3.38*
COc1cc2nc(NC(=O)c3ccc(C(C)(C)C)cc3)sc(=O)c2cc1OC,-1.17
CS(=O)(=NS(=O)(=O)c1ccc(Cl)cc1)c1ccccc1 (stereo not given),-1.29
N#CCC(=O)N/N=C/c1ccc(Cl)cc1Cl,-0.11
